Data from PubChem BioAssay (Tox21).
Where “and” joins values, the source holds several entries; their conditions need not be identical. Equal entries are not always repeated. Inconclusive results are not listed. Where a call stands in place of a potency, no number is given. The source holds several records for some structures; these can differ, active in one and inactive in another. Calls of active or inactive are those of the source. Unless noted, calls come from the whole dose curve; as a rule, active = well fitted curve in the direction sought with a large enough effect in the repeat runs; inconclusive = weak or mixed curves; inactive = no such curve, though single readings can be large; an effect the other way counts as inactive or inconclusive.

Tests used:
[1] = qHTS assay to identify small molecule agonists of the TGF-beta/Smad signaling pathway - cell viability counter screen (AID 1346829); note: top concentration of the series differs between compounds; nearly all actives have a fitted effect of over 45% in size
Procedure, shortened: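 In parallel with the Smad reporter read, viability of HEK 293T cells stably carrying SBE-bla is quantified by ATP luminescence following 5 hr compound treatment.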

[2] = qHTS assay to identify small molecule agonists of the TGF-beta/Smad signaling pathway (AID 1346859; active = well fitted activation curve with a large enough effect in the signal ratio in the repeat runs, not every such curve was filed as active; the % refers to the signal ratio; note: series mostly up to about 77 µM)
Procedure, shortened: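 Dual-wavelength fluorescence (460/530 nm emission) quantified beta-lactamase expression under the Smad binding element in HEK 293T cells following 5 hr compound treatment at 37 C.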

[3] = Human pregnane X receptor (PXR) small molecule agonists, qHTS cell viability counter screen (AID 1346977); note: nearly all actives have a fitted effect of over 50% in size; note: potency is the fitted concentration of half-maximal effect
Procedure, shortened: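 HepG2 cells stably carrying the PXR-Luc reporter are cultured with 5% charcoal-stripped FBS and treated with compounds for 24hr. CellTiter-Fluor is added at 23hr and fluorescence is read after 1hr.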

[4] = Caspase-3/7 induction in HepG2 cells by small molecules, qHTS assay (AID 1346978); note: nearly all actives have a fitted effect of over 15% in size
Procedure, shortened: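 Caspase-3/7 induction was measured by Caspase-Glo 3/7 luminescence (30 min, room temperature) after a 17 hr compound exposure of wild-type HepG2 cells seeded at 2,000 per well and pre-incubated 5 hr.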

[5] = Caspase-3/7 induction in CHO-K1 cells by small molecules, qHTS cell viability counter screen (AID 1346979); note: nearly all actives have a fitted effect of over 35% in size; note: potency is the fitted concentration of half-maximal effect
Procedure, shortened: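 Seeding: 1,500 CHO-K1 cells/well. Rest: 5hr, 37C. Treatment: compounds in DMSO, 16hr. Read: CellTiter-Fluor, 1hr, fluorescence.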

[6] = Caspase-3/7 induction in CHO-K1 cells by small molecules, qHTS assay (AID 1346980); note: nearly all actives have a fitted effect of over 15% in size
Procedure, shortened: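 Luminescent Caspase-Glo 3/7 read (30min, room temperature) quantified apoptosis induction. Cells were wild-type CHO-K1, treated with compound for 17hr at 37 C and 5% CO2.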

[7] = Caspase-3/7 induction in HepG2 cells by small molecules, qHTS cell viability counter screen (AID 1346981); note: series mostly up to about 92 µM; nearly all actives have a fitted effect of over 30% in size
Procedure, shortened: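 Treatment of HepG2 cells with DMSO-delivered compounds ran 16 hr at 37 C following a 5-hr pre-incubation of 2,000 cells/well. CellTiter-Fluor fluorescence, read after 1 hr, served as the viability measure in a qHTS format.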

[8] = biological target: Nuclear receptor subfamily 1 group I member 2 (Homo sapiens) (UniProt O75469); assay: Human pregnane X receptor (PXR) small molecule agonists, qHTS assay (AID 1346982); note: nearly all actives have a fitted effect of over 35% in size; note: potency is the fitted concentration of half-maximal effect
Chain of Nuclear receptor subfamily 1 group I member 2 (Homo sapiens) (O75469 whole entry, looked up): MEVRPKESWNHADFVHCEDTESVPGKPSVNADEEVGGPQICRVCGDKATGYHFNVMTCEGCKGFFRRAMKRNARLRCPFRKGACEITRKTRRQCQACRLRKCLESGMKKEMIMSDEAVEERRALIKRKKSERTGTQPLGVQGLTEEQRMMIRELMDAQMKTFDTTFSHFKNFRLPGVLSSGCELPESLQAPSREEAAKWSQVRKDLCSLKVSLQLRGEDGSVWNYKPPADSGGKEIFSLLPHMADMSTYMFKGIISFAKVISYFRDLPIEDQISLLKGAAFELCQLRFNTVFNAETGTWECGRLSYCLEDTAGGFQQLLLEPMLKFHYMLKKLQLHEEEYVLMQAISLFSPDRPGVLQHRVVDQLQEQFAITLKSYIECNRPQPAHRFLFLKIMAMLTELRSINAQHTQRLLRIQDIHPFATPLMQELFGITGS
Procedure, shortened: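 Stable HepG2 line reporting PXR-mediated CYP3A4 expression via luciferase. Treatment: 24 hr with compounds in DMSO at 37 C. Detection: ONE-Glo luminescence.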

[9] = biological target: Acetylcholinesterase (Homo sapiens) (UniProt P22303); assay: Acetylcholinesterase (AChE) small molecule antagonists: colormetric cell-based qHTS assay (AID 1347395; calls by dose curve; note: nearly all actives have a fitted effect of over 30% in size; note: potency is the fitted concentration of half-maximal effect)
Chain of Acetylcholinesterase (Homo sapiens) (P22303 whole entry, looked up): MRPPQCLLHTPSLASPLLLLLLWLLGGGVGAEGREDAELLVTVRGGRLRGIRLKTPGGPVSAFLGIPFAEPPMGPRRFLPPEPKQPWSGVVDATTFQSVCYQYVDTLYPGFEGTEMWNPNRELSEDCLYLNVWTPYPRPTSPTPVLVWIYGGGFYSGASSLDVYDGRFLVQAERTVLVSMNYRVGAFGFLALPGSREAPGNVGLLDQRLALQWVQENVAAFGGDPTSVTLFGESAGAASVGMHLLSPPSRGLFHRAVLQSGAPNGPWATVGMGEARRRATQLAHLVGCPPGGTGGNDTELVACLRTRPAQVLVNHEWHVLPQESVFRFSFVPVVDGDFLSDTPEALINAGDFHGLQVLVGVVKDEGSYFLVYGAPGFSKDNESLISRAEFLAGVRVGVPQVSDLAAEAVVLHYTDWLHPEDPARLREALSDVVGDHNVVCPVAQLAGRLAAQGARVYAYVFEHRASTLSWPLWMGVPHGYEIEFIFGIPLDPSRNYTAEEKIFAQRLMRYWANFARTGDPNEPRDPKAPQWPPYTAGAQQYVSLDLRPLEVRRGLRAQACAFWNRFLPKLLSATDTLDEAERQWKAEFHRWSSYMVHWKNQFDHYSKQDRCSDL
Procedure, shortened: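 Quantitative HTS in attached SH-SY5Y cells: 30 min compound exposure, then 90 min with acetylthiocholine and DTNB at 37 C; colour from thiocholine reports AChE activity.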

[10] = biological target: Acetylcholinesterase (Homo sapiens) (UniProt P22303); assay: Acetylcholinesterase (AChE) small molecule antagonists: enzyme-based qHTS assay (AID 1347397; calls by dose curve; note: nearly all actives have a fitted effect of over 55% in size); conditions: Potency: AChE enzyme activity inhibition
Procedure, shortened: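 Colorimetric DTNB readout of acetylthiocholine hydrolysis, 10 min at room temperature, after 30 min room-temperature exposure of 50 mU/mL recombinant human enzyme to compound; DMSO vehicle control.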

[11] = biological target: Acetylcholinesterase (Homo sapiens) (UniProt P22303); assay: Acetylcholinesterase (AChE) small molecule antagonists: fluorescence cell-based qHTS assay (AID 1347398; calls by dose curve; note: nearly all actives have a fitted effect of over 50% in size); conditions: Potency: AChE activity
Procedure, shortened: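 Cellular AChE activity read as thiocholine from acetylthiocholine hydrolysis, detected by Thiolite Green fluorescence at 490/520 nm after 40 min at room temperature. Compounds were pre-incubated 30 min at 37 C on adherent SH-SY5Y cells.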

[12] = biological target: Acetylcholinesterase (Homo sapiens) (UniProt P22303); assay: Acetylcholinesterase (AChE) small molecule antagonists: enzyme-based qHTS assay with human liver microsomes (AID 1347399; calls by dose curve; note: nearly all actives have a fitted effect of over 60% in size); conditions: Potency: qHTS inhibition
Procedure, shortened: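 Recombinant human AChE (50 mU/mL in the enzyme mix) and human liver microsomes (0.25 mg/mL final) were preincubated with compound and NADPH (0.25 mg/mL final) for 30 min at 37 C. Acetylthiocholine/DTNB was then added; thiocholine was read colorimetrically after 10 min at room temperature.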

[13] = biological target: Cytochrome P450 2D6 (Homo sapiens) (UniProt P10635); assay: Cytochrome P450 Family 2 Subfamily D Member 6 (CYP2D6) small molecule antagonists: luciferase reporter qHTS assay (AID 1671196); note: nearly all actives have a fitted effect of over 50% in size; note: potency is the fitted concentration of half-maximal effect; for activity change, negative = inhibition: series mostly up to about 120 µM
Chain of Cytochrome P450 2D6 (Homo sapiens) (P10635 whole entry, looked up): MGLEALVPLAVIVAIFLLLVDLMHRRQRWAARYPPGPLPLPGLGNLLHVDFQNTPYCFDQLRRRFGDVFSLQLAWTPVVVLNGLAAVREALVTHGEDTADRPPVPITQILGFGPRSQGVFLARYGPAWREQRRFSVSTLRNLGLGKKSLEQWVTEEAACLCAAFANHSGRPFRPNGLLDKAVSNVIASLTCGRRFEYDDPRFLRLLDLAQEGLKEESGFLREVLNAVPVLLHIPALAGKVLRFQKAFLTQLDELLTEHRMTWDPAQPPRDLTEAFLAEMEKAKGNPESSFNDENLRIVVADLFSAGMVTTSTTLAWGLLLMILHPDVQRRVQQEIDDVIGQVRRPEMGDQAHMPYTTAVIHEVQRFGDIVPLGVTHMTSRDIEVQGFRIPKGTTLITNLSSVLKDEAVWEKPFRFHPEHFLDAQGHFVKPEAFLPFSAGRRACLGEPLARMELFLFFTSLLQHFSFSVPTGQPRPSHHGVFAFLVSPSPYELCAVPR
Procedure, shortened: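 Chemicals tested for interference with CYP2D6 activity; proluciferin substrate, NADPH regeneration, 1 h at room temperature, luminescent detection.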

[14] = biological target: Cytochrome P450 2C19 (Homo sapiens) (UniProt P33261); assay: Cytochrome P450 Family 2 Subfamily C Member 19 (CYP2C19) small molecule antagonists: luciferase reporter qHTS assay (AID 1671197); note: nearly all actives have a fitted effect of over 65% in size; note: potency is the fitted concentration of half-maximal effect; for activity change, negative = inhibition: series mostly up to about 120 µM
Chain of Cytochrome P450 2C19 (Homo sapiens) (P33261 whole entry, looked up): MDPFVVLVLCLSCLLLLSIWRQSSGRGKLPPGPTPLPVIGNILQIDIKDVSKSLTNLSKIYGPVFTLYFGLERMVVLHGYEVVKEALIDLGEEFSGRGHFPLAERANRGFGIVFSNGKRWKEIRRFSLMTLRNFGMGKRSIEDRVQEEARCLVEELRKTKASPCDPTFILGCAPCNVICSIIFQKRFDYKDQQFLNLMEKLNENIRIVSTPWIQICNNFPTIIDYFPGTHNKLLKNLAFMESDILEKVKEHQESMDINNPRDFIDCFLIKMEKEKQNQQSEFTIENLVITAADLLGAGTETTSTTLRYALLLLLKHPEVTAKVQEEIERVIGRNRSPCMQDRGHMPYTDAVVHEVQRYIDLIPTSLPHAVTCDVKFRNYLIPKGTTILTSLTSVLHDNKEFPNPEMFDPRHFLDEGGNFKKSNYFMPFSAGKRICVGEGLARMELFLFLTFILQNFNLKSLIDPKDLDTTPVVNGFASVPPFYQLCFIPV
Procedure, shortened: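 Compounds were tested on CYP2C19 activity via proluciferin conversion to luciferin. The 37C, 1 h reaction followed NADPH addition; detection reagent stopped it.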

[15] = biological target: Cytochrome P450 2C9 (Homo sapiens) (UniProt P11712); assay: Cytochrome P450 Family 2 Subfamily C Member 9 (CYP2C9) small molecule antagonists: luciferase reporter qHTS assay (AID 1671198); note: nearly all actives have a fitted effect of over 50% in size; note: potency is the fitted concentration of half-maximal effect; for activity change, negative = inhibition: series mostly up to about 120 µM
Chain of Cytochrome P450 2C9 (Homo sapiens) (P11712 whole entry, looked up): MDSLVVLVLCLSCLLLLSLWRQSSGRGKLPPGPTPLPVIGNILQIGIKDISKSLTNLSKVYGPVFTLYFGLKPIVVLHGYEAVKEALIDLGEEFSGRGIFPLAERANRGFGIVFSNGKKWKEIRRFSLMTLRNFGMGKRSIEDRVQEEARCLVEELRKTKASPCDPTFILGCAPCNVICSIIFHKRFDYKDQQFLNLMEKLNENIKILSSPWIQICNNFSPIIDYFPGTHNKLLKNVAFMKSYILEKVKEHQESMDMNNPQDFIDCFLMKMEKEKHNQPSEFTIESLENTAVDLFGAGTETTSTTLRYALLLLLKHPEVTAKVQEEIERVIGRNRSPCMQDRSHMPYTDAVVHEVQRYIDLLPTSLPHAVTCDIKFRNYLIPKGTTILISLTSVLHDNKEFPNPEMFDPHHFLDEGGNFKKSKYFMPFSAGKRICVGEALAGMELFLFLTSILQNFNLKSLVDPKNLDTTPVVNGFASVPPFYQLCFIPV
Procedure, shortened: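 Enzyme-substrate mix preincubated with compound 10 min at room temperature; reaction started with NADPH regeneration solution, 1 h 37C. Luminescent luciferin product read after 20 min detection reagent.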

[16] = biological target: Thyrotropin-releasing hormone receptor (Homo sapiens) (UniProt P34981); assay: qHTS assay to identify small molecule antagonists of the thyrotropin-releasing hormone receptor (TRHR) signaling pathway (AID 1346877; active = well fitted inhibition curve with a large enough effect in the repeat runs, not every such curve was filed as active; note: series mostly up to about 51 µM)
Chain of Thyrotropin-releasing hormone receptor (Homo sapiens) (P34981 whole entry, looked up): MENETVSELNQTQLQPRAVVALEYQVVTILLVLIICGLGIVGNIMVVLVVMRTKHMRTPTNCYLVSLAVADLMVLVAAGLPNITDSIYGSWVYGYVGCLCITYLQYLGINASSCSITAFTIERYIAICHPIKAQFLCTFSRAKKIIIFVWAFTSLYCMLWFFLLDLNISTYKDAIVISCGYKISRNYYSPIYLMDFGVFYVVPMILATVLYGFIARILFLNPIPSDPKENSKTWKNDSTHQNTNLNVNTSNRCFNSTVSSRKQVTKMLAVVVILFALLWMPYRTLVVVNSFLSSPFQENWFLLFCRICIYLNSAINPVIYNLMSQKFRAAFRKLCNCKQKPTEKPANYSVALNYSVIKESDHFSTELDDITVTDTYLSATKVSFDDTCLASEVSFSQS
Procedure, shortened: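 Overnight-plated (18 h, 37 °C) HEK293 cells expressing TRHR were dye-loaded 2 h, treated with compound, then stimulated with TRH at 1 nM final. Fluorescence intensity was captured every second for 3 min.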

[17] = biological target: Thyrotropin-releasing hormone receptor (Homo sapiens) (UniProt P34981); assay: qHTS assay to identify small molecule agonists of the thyrotropin-releasing hormone receptor (TRHR) signaling pathway (AID 1346891; calls by dose curve;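 note: HEK293 cells expressing TRHR with calcium dye readout; series mostly up to about 58 µM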)
Procedure, shortened: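 Kinetic fluorescence (3 min, 1 s intervals) reported intracellular calcium after compound transfer onto TRHR-Hek293 cells pre-loaded with dye for 2 h at 37 °C.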

SMILES | outcome [1] | Potency [2] | Potency [3] | outcome [4] | Potency [5] | outcome [6] | Potency [7] | Potency [8] | Potency [9] | Potency [10] | Potency [11] | Potency [12] | Potency [13] | activity change, negative = inhibition [14] | Potency [15] | Potency [14] | outcome [16] | Potency [17]
C=C(C)CCl | inactive | inactive | inactive | inactive | inactive | inactive | inactive | inactive | inactive | inactive | inactive | inactive | inactive | 3.29% [at 10.5 µM] (inactive) | inactive |  |  | 
Cc1cc(-c2cc(C)c(N)c(C)c2)cc(C)c1N | inactive | inactive | inactive | inactive | inactive | inactive | inactive | 54.6 µM (active) and 26.8 µM (active) | inactive | inactive | inactive | inactive | 22.5 µM (active) and 15.6 µM (active) |  |  | 10.1 µM (active) and 8.78 µM (active) |  | 
O=NN1CCCC1 | inactive | inactive | inactive | inactive | inactive | inactive | inactive | inactive | 13.2 µM (active) and inactive | inactive | inactive | inactive | inactive |  |  | 33.2 µM (active) and inactive |  | 
Nc1ccc(Oc2ccc(N)cc2)cc1 | inactive | inactive | inactive | inactive | inactive | inactive | inactive | 62 µM (active) | inactive | inactive | inactive | inactive | 36.1 µM (active) and 31.7 µM (active) |  | 14.4 µM (active) and 8.94 µM (active) | 18.1 µM (active) and 20 µM (active) |  | 
CC(C)(C)OOC(=O)c1ccccc1 | inactive | inactive | inactive | inactive | inactive | inactive | inactive | inactive | inactive | inactive | inactive | inactive |  |  | inactive | inactive |  | 
CON(C)C(=O)Nc1ccc(Cl)c(Cl)c1 | inactive | inactive | inactive | inactive |  | inactive | inactive | 61.4 µM (active) and 54.5 µM (active) | inactive | inactive | inactive | inactive |  |  | 40.1 µM (active) and 39.9 µM (active) | 16 µM (active) and 39.9 µM (active) | inactive | inactive
c1ccc2c(c1)Oc1ccccc1O2 | inactive | inactive | inactive | inactive | inactive | inactive | inactive | inactive | inactive |  | inactive | inactive | inactive |  | inactive | inactive |  | 
Cc1ccc(N)cc1Cl | inactive | inactive | inactive | inactive | inactive | inactive | inactive | inactive | inactive |  | inactive | inactive |  |  | 32.1 µM (active) and 35.6 µM (active) | 7.18 µM (active) and 11.2 µM (active) | inactive | inactive
O=c1ccc(=O)[nH][nH]1 | inactive | inactive | inactive | inactive | inactive | inactive | inactive | inactive | inactive | inactive | inactive | inactive | inactive |  |  | inactive |  | 
COc1ccc2c3c1O[C@H]1[C@@H](O)C=C[C@H]4[C@@H](C2)N(C)CC[C@@]341 | inactive | inactive | 67.5 µM (active) and inactive | inactive | 60.1 µM (active) and inactive | inactive | inactive | inactive | inactive | inactive | inactive | inactive |  |  |  | inactive |  | 
CCCN(CCC)c1c([N+](=O)[O-])cc(C(F)(F)F)cc1[N+](=O)[O-] | inactive | inactive | inactive | inactive | inactive | inactive | inactive | 30.6 µM (active) | inactive |  | inactive | inactive | inactive |  |  | 39.8 µM (active) and 35.6 µM (active) | inactive | inactive
COC(=O)c1ccccc1N | inactive | inactive | inactive | inactive | inactive | inactive | inactive | inactive | inactive |  | inactive | inactive |  |  |  | inactive | inactive | inactive
COC(=O)c1ccccc1C(=O)OC | inactive | inactive | inactive | inactive | inactive | inactive | inactive | inactive | inactive |  | inactive | inactive | inactive |  | inactive | 71.4 µM (active) |  | 
Cc1[nH]c(=O)n(C(C)(C)C)c(=O)c1Cl | inactive | inactive | inactive | inactive | inactive | inactive | inactive | inactive | inactive |  | inactive | inactive | inactive |  | inactive | 71.7 µM (active) and 31.7 µM (active) |  | 
CC(C)(Cl)Cl | inactive | inactive | inactive | inactive | inactive | inactive | inactive | inactive | inactive |  | inactive | inactive |  |  |  | 40.6 µM (active) and 71 µM (active) | inactive | inactive
O=NN1CCCCCCC1 | inactive | inactive | inactive | inactive | inactive | inactive | inactive | inactive | inactive |  | inactive | inactive | inactive |  | inactive | inactive | inactive | inactive
